Assay results published in PubChem BioAssay (Tox21).
Active and inactive are the calls of the source. The call rests on the fitted dose curve; in most records, active means well fitted curve in the direction sought with a large enough effect in the repeat runs; inconclusive means weak or mixed curves; inactive means flat fitted curve, though single readings scatter.

Experiment: qHTS assay to test for compound auto fluorescence at 590 nm (red) in HEK293 cells (AID 720679)
Conditions: red autofluorescence 540/590 nm; series mostly up to 91.3 µM; fluorescence, % of fluorescent control: at the top concentration
Text: National Center for Advancing Translational Sciences [NCATS]
NIH Chemical Genomics Center [NCGC]
U.S. Environmental Protection Agency [EPA]
National Institutes of Environmental Health Sciences [NIEHS]
National Toxicology Program [NTP]
U.S. Food and Drug Administration [FDA]
Compound auto fluorescence often interferes with screening of the compound library against various biological targets and signaling pathways. Some of these compounds may have fluorophoric properties. Such properties may interfere with the assay outputs resulting in false positives and/or negatives. To decrease such complications and ensure the compound activities are relevant in terms of biological response, the Tox21 10K compound library was screened for auto fluorescence.
From the fluorophores used as reporter signals in our screening assays, the auto fluorescence equivalencies of compounds against three fluorophores have been evaluated: Triamterene, Fluorescein and Rose Bengal sodium for blue, green and red fluorescence, respectively. The fluorescence intensities were measured using Excitation/Emission wavelengths at 405/460nm, 485/535nm and 540/590nm for blue, green and red labels, respectively. This assay includes the red fluorescence data.
Tox21 Assay Protocol Summary:
2,000 HEK293 cells in 5 uL of culture medium containing 10% dialyzed FBS per well were dispensed into black wall/clear bottom 1536-well plates using a Multidrop Combi Dispenser (Thermo Scientific). The assay plates were incubated for 4-5 hr at 37C to allow cell attachment to the well bottom, followed by the transfer of 23 nL compound or DMSO vehicle by a pintool work station (Kalypsys, San Diego, CA). After the assay plates were incubated overnight at 37C and 5% CO2, fluorescence intensities in the assay plates were measured by an Envision (PerkinElmer, Shelton, CT) plate reader using three labels for measuring blue, green and red fluorescence at […] 460, 535 and 590nm respectively.
On the % scale 0 is the no-effect control and ±100 the full control effect.

Compound	fluorescence, % of fluorescent control	outcome
Cc1ccccc1N=C(N)N=C(N)N	0.0317% (inactive)	–
COc1ccc2cc1Oc1cc3c(cc1OC)CC[N+](C)(C)[C@H]3Cc1ccc(cc1)Oc1c(OC)c(OC)cc3c1[C@@H](C2)[N+](C)(C)CC3	0.0275% [at 46 µM] (inactive)	–
C=C[Si](OC(C)=O)(OC(C)=O)OC(C)=O	0.282% (inactive)	–
CCC(C)(CCCC(C)C)OC(C)=O (stereo not given)	-0.333% (inactive)	–
O=C(O)CNC(=O)c1ccccc1	0.177% [at 46 µM] (inactive)	–
Cc1ccc(C(=O)c2ccccc2)cc1	0.264% (inactive)	–
CC1=NN(c2cccc(S(=O)(=O)O)c2)C(=O)C1	0.198% (inactive)	–
COC(=O)Nc1ccc(Cl)c(Cl)c1	-0.872% (inactive)	–
NCCCC(N)(C(=O)O)C(F)F (stereo not given)	-0.603% [at 46 µM] (inactive)	–
CCOC(=O)CCC(=O)OCC	-0.275% (inactive)	–
O=C(O)Cc1csc(-c2ccc(Cl)cc2)n1	0.0484% [at 46 µM] (inactive)	–
C[N+]12CCC(CC1)C(OC(=O)C(O)(c1ccccc1)c1ccccc1)C2 (stereo not given)	-0.175% [at 18.6 µM] (inactive)	–
CC[C@H]1OC(=O)[C@H](C)[C@@H](O[C@H]2C[C@@](C)(OC)[C@@H](O)[C@H](C)O2)[C@H](C)[C@@H](O[C@@H]2O[C@H](C)C[C@H](N(C)C)[C@H]2O)[C@](C)(OC)C[C@@H](C)C(=O)[C@H](C)[C@@H](O)[C@]1(C)O	–	inactive
COc1cc(C)nc(-n2nc(C)cc2OC)n1	-0.0061% [at 18.6 µM] (inactive)	–
NC(=O)Cc1cccc2ccccc12	-0.0064% (inactive)	–
CO[C@@]1(NC(=O)CSC[C@@H](N)C(=O)O)C(=O)N2C(C(=O)O)=C(CSc3nnnn3C)CS[C@@H]21	0.0816% [at 46 µM] (inactive)	–
COc1cc(C(=O)OC(COCCC(C)C)CN2CCOCC2)cc(OC)c1OC (stereo not given)	0.0713% [at 46 µM] (inactive)	–
CCCO[Si](OCCC)(OCCC)OCCC	0.0122% (inactive)	–
CCCCCCCCN1CCCC1=O	0.0836% (inactive)	–
CCCCN1C=CN(C)C1	-0.0345% [at 18.6 µM] (inactive)	–

Compound	fluorescence, % of fluorescent control	outcome
O=C1NC(=O)C2CC=CCC12 (stereo not given)	0.0738% (inactive)	–
COC(=O)C1=C(C)NC(C)=C(C(=O)OC(C)C)C1c1cccc2nonc12 (stereo not given)	0.0072% [at 18.6 µM] (inactive)	–
CC(C)C[C@@H](N)C(=O)O	0.394% [at 46 µM] (inactive)	–
CCCCOCCOC(=O)CCCCCCCCC(=O)OCCOCCCC	-0.454% (inactive)	–
Nc1ccn([C@@H]2O[C@H](CO)[C@@H](O)[C@@H]2O)c(=O)n1	0.419% (inactive)	–
CC(=O)NC(=O)c1ccccc1O	0.1% [at 46 µM] (inactive)	–
CO[C@@]1(NC(=O)C(C(=O)O)c2ccc(O)cc2)C(=O)N2C(C(=O)O)=C(CSc3nnnn3C)CO[C@@H]21 (stereo not given in full)	0.0051% [at 18.6 µM] (inactive)	–
c1ccc2sc(SN3CCOCC3)nc2c1	0.0824% [at 46 µM] (inactive)	–
FB(F)F	-0.0236% [at 95.7 µM] (inactive)	–
CC(C)(C)OC(=O)c1cccc(N)c1	-0.0033% [at 95.7 µM] (inactive)	–
O=C(O)c1cn(C2CC2)c2cc(N3CCNCC3)c(F)cc2c1=O	-0.0071% [at 18.6 µM] (inactive)	–
CCCCCC(C)N (stereo not given)	-0.813% [at 46 µM] (inactive)	–
CC1=CC(=O)[C@H]2C[C@@H]1C2(C)C	0.304% (inactive)	–
CCCCCCCCCC[N+](C)(C)[O-]	-0.0362% (inactive)	–
O=C(CO)[C@@H](O)[C@H](O)[C@@H](O)CO	0.0388% [at 46 µM] (inactive)	–
[O-][n+]1cccc(CO)c1	-0.0492% [at 46 µM] (inactive)	–
CC1CCC(CO)CC1 (stereo not given)	0.141% [at 95.7 µM] (inactive)	–
CC(CC=O)CC(C)(C)C (stereo not given)	0.369% (inactive)	–
NC(N)=NCCN1CCCCCCC1	-0.493% [at 18.6 µM] (inactive)	–
NO	-0.0552% [at 95.7 µM] (inactive)	–
